# In PubChem BioAssay:
# The source made the active and inactive calls.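 The calls were made as follows, unless noted: active = inhibition at or above 50% at 10 µM; inactive = inhibition below 50%.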
# Key:
# [1] = inhibitors of TNFa-induced NFkB p65 translocation, primary screen, imaging, HUVEC, MLSMR starter and 10KST1 sets (AID 438;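 active = inhibition above 20% together with a positive visual image hit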;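 also: compound added about 3h40 before a 20 min TNFalpha stimulation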;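 as to inhibition: signal is the nuclear over cytoplasmic p65 intensity ratio per well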); conditions: HUVEC TNFa-induced p65 nuclear translocation; cell count: measured here: nuclei count (cytotoxicity indicator), at 2.08 µM; inhibition: at 2 µM, stronger effect = higher value, 0% TNFa-plus-vehicle, 100% no-TNFa wells
# [2] = reduction of polyQ htt aggregates in cells – imaging, exon1htt(103Q)mCFP cells, high-content imaging, primary screen (AID 483;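 active = visual image review flags a hit and inhibition of aggregation exceeds 20%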;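 also: compound exposure lasted 3 days before fixation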;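 as to nuclei count: percent of the per-plate median nuclei count of sample wells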); conditions: exon1htt(103Q)mCFP cell line, aggregate imaging, at 2 µM; inhibition of aggregation: stronger effect = higher value; nuclei count: measured here: cell count, toxicity
# [3] = endothelial E-selectin expression blockers – imaging, HUVEC, immunofluorescence, MLSMR starter and 10KST1 sets, primary screen (AID 487;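 active = visually confirmed hit in the image check and inhibition above 20%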;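 as to inhibition: signal is fraction of cell area covered by stained E-selectin grains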;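 as to nuclei count: 100% = median nuclei count of all wells on the same plate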); conditions: HUVEC TNFalpha-induced E-selectin immunofluorescence imaging, at 2 µM; inhibition: stronger effect = higher value; nuclei count: measured here: cell number, toxicity
# [4] = molecular target: Voltage-gated potassium channel subunit beta-2 (Rattus norvegicus) (UniProt P62483); experiment: inhibitors of rat Kvbeta2 reductase activity – biochemical, NADPH fluorescence, primary screen (AID 622;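 active = fluorescence slope higher than the sample average by over 3 SD, cut at about -0.22 in these data, passing the limit was not always enough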;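 also: slope of raw intensity against log time taken from 70 to 1610 s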); conditions: recombinant KvBeta, 4-cyanobenzaldehyde reduction, at 10 µM, stronger effect = higher value
# Chain of Voltage-gated potassium channel subunit beta-2 (Rattus norvegicus) (P62483 whole entry, looked up): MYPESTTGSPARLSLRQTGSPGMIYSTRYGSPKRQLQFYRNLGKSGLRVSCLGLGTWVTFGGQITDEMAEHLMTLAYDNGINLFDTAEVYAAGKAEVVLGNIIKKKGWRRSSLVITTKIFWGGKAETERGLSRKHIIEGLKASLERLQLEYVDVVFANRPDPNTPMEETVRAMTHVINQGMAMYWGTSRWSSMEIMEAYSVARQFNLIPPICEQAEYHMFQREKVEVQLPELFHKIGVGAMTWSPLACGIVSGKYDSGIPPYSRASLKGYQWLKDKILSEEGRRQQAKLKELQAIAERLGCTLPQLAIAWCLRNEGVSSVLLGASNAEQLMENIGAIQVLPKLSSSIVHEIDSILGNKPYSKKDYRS
# [5] = molecular target: Voltage-gated potassium channel subunit beta-2 (Rattus norvegicus) (UniProt P62483); experiment: enhancers of rat Kvbeta2 NADPH turnover – biochemical, NADPH fluorescence, primary screen (AID 623;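 active = NADPH fluorescence slope more negative than the mean of all samples by about 3 SD, 99.7% confidence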;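 also: fluorescence intensity change per second fitted from 20 to 320 s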); conditions: Recombinant KvBeta, NADPH fluorescence decrease slope, 10 min; at 10 µM; stronger effect = lower value
# [6] = molecular target: Alpha-2C adrenergic receptor (Homo sapiens) (UniProt P18825); experiment: compounds altering alpha2C-coupled GIRK flux – cell-based, HEK293 alpha2C/GIRK1/2, thallium flux, primary screen (AID 624;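 active = fluorescence slope after compound addition differing from the mean of all screened samples at 99.7% confidence, in either direction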;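 also: slope of fluorescence ratio to pre-addition baseline per second over 15 to 24 s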); conditions: thallium flux BTC fluorescence, at 10 µM, actives lie on both sides
# Chain of Alpha-2C adrenergic receptor (Homo sapiens) (P18825 whole entry, looked up): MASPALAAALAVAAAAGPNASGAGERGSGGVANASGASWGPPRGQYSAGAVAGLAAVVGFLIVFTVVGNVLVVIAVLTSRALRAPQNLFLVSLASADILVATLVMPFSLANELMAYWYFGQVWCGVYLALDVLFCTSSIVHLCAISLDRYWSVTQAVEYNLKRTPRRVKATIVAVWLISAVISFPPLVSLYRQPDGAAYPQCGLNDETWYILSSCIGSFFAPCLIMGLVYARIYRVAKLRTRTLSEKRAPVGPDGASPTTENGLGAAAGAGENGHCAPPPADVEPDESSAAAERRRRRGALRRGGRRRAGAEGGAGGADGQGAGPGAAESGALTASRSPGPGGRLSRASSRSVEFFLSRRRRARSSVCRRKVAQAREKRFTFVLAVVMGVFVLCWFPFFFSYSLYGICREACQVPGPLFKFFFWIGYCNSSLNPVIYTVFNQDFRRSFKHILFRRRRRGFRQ
# [7] = blockers of RIG-like receptor reporter activation – cell-based, Sendai virus stimulus, luciferase, 10K MLSCN set, TLR/RLR signaling modifier project, primary screen (AID 602276); conditions: HEK293 RL24 IRF3 luciferase reporter, at 10 µM, stronger effect = higher value;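 also: firefly luciferase from ISG56 promoter only with Renilla not read in this screen; 0% = Sendai virus plus DMSO and 100% = medium plus DMSO without virus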
# [8] = TLR3 IRF3 reporter activation blockers – cell-based, poly I:C stimulus, luciferase, 10K MLSCN set, primary screen (AID 602277;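 active = inhibition of the reporter signal at or above 50%; inactive = inhibition below 50%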); conditions: HEK293-TLR3 RL24 IRF3 luciferase reporter, at 10 µM, stronger effect = higher value
SMILES,cell count [1],inhibition [1],inhibition of aggregation [2],nuclei count [2] [%],inhibition [3],nuclei count [3] [%],fluorescence slope [4],NADPH fluorescence slope [5],slope [6],inhibition [7],inhibition [8]
O=C1CCCCCC1C1(O)C(=O)Nc2ccccc21 (stereo unspecified),349,10% (inactive),-6% (inactive),101,-26.3% (inactive),116,-0.424 (inactive),4e-05 (inactive),0.00358 (inactive),9.01% (inactive),29% (inactive)
CN(C)S(=O)(=O)c1ccc(S(=O)(=O)N(Cc2ccco2)Cc2ccccc2Cl)cc1,478,4% (inactive),0.8% (inactive),98.9,-58.4% (inactive),99.8,-0.523 (inactive),8.8e-06 (inactive),0.00696 (inactive),4.31% (inactive),53.4% (active)
Nc1nonc1-n1nnc(C(=O)c2ccccc2)c1-c1ccccc1,412,-20% (inactive),1.5% (inactive),110,28.1% (inactive),103,-0.571 (inactive),7.3e-06 (inactive),0.00623 (inactive),10.9% (inactive),2.08% (inactive)
O=C(CN1C(=O)CSC1=O)Nc1ccc(N2CCOCC2)cc1,700,-1% (inactive),15.2% (inactive),110,-27.8% (inactive),113,-0.544 (inactive),-2.2e-05 (inactive),0.00569 (inactive),-8.99% (inactive),-8.78% (inactive)
CCCC(=O)Nc1ccc(NC(=O)c2ccccc2OC)cn1,376,-3.6% (inactive),18.8% (inactive),90.7,-23.7% (inactive),96.3,-0.442 (inactive),7.2e-05 (inactive),0.00808 (inactive),1.27% (inactive),-1.09% (inactive)
O=C(c1ccc(Br)o1)N(Cc1ccccc1)c1ccccn1,386,-5.9% (inactive),13.3% (inactive),102,5.4% (inactive),107,-0.43 (inactive),5.2e-05 (inactive),0.00529 (inactive),5.65% (inactive),-0.317% (inactive)
COc1cccc(NC(=O)C2CCN(c3ncccn3)CC2)c1,746,-18.4% (inactive),-8.1% (inactive),94.4,-62.3% (inactive),129,-0.437 (inactive),-1.9e-05 (inactive),0.00449 (inactive),0.711% (inactive),-6.34% (inactive)
O=C(NCc1ccco1)c1cccc(-c2nnc(-c3ccccc3)o2)c1,320,-6% (inactive),5.1% (inactive),122,-78.1% (inactive),124,-0.422 (inactive),-6.2e-05 (inactive),0.00529 (inactive),18.5% (inactive),-23.1% (inactive)
CCOc1ccc(CCN2C(=O)C3C4C=CC(C4)C3C2=O)cc1OCC (stereo unspecified),626,2.9% (inactive),-33.6% (inactive),134,-51.4% (inactive),112,-0.551 (inactive),-1.1e-05 (inactive),0.00791 (inactive),16.8% (inactive),36.6% (inactive)
CC(=O)Nc1ccc(S(=O)(=O)N2CCN(C(=O)CCC3CCCC3)CC2)cc1,312,-0.8% (inactive),-12.8% (inactive),96.2,-42.2% (inactive),129,-0.581 (inactive),5.8e-05 (inactive),0.00522 (inactive),24.2% (inactive),10.7% (inactive)
O=C1COc2ccc(C(=O)COC(=O)CCc3ccc(S(=O)(=O)N4CCOCC4)cc3)cc2N1,410,-1.9% (inactive),12.6% (inactive),90.4,-119% (inactive),104,-0.37 (inactive),-5.9e-05 (inactive),0.00618 (inactive),4.84% (inactive),23.5% (inactive)
CC(=O)Nc1ccccc1OCc1nnc(-c2cccs2)o1,392,4.8% (inactive),-8.8% (inactive),92.5,-266% (inactive),104,-0.612 (inactive),2e-06 (inactive),0.00944 (inactive),-27% (inactive),-28.6% (inactive)
CCC(C(=O)NC1CCCC1)N(Cc1ccco1)C(=O)Cn1nnc(-c2ccc(C)cc2)n1 (stereo unspecified),478,1.7% (inactive),10.6% (inactive),114,-150% (inactive),112,-0.617 (inactive),-1.6e-05 (inactive),0.0026 (inactive),10.8% (inactive),-7.83% (inactive)
Cc1ccc2cc(CN(CC3CCCO3)S(=O)(=O)c3ccc4c(c3)OCCO4)c(=O)[nH]c2c1C (stereo unspecified),478,2.4% (inactive),8.6% (inactive),110,-42.1% (inactive),135,-0.391 (inactive),-8.2e-06 (inactive),0.00544 (inactive),3.97% (inactive),-19.6% (inactive)
CCC(=O)N1C(=O)CCN(C(C)=O)c2ccccc21,454,11.3% (inactive),-2.5% (inactive),109,-39.7% (inactive),130,-0.381 (inactive),2.5e-05 (inactive),0.0091 (inactive),13.1% (inactive),20.6% (inactive)
CCOC(=O)C1C(=O)N(C(=O)c2ccc(OC)cc2)CC1c1ccccc1 (stereo unspecified),423,-7.6% (inactive),-7.4% (inactive),99,-39.2% (inactive),128,-0.384 (inactive),-0.000151 (inactive),0.00629 (inactive),12.3% (inactive),22.3% (inactive)
CCSc1nc2ccccc2n1CCC(=O)O,615,-62.2% (inactive),1.9% (inactive),85.7,-96.2% (inactive),111,-0.49 (inactive),-0.000157 (inactive),0.00453 (inactive),10.2% (inactive),18.3% (inactive)
CC(=O)c1cccc(NC(=O)CCNS(=O)(=O)c2cccc3nsnc23)c1,439,-3.5% (inactive),-17.6% (inactive),104,-46.7% (inactive),107,-0.539 (inactive),-3e-05 (inactive),0.00543 (inactive),11.2% (inactive),17.2% (inactive)
Oc1ccc(Nc2nc(-c3ccc(O)cc3)cs2)cc1,277,15.1% (inactive),18.9% (inactive),71.8,-20.5% (inactive),124,-0.429 (inactive),-4.3e-05 (inactive),0.00332 (inactive),-43% (inactive),-59.8% (inactive)
Cc1nc(SCc2ccc(Br)cc2)[nH]c(=O)c1C,755,0.8% (inactive),-11.8% (inactive),76.4,-44.8% (inactive),117,-0.452 (inactive),-2.5e-05 (inactive),0.00691 (inactive),3.06% (inactive),29.5% (inactive)
COc1ccc(NC(=O)C2Cc3ccccc3C(=O)O2)cc1 (stereo unspecified),642,0.3% (inactive),15.6% (inactive),105,-19.3% (inactive),120,-0.427 (inactive),-6e-05 (inactive),0.00562 (inactive),-11.7% (inactive),-23.5% (inactive)
COc1ccc(C2C(C(C)=O)=C(C)N=c3s/c(=C/c4ccc5c(c4)OCO5)c(=O)n32)cc1 (stereo unspecified),437,-7.3% (inactive),-44.9% (inactive),116,-0.5% (inactive),116,-0.528 (inactive),-5.5e-05 (inactive),0.00398 (inactive),10.2% (inactive),23.9% (inactive)
Cc1ccnc(NS(=O)(=O)c2ccc(NC(=O)Cc3cccs3)cc2)n1,301,6.3% (inactive),0.7% (inactive),67,-83.5% (inactive),104,-0.408 (inactive),6.5e-05 (inactive),0.00546 (inactive),-4.32% (inactive),-12.1% (inactive)
CCc1ccc(NC(=O)CS(=O)CC(=O)NC(C)CCc2ccco2)cc1 (stereo unspecified),388,0.6% (inactive),18.9% (inactive),94.8,-203% (inactive),116,-0.484 (inactive),-1.8e-05 (inactive),0.00694 (inactive),5.19% (inactive),13.9% (inactive)
O=C(Oc1ccc(Cl)cc1N1C(=O)CCC1=O)c1ccco1,331,-4.2% (inactive),-31.4% (inactive),114,-182% (inactive),134,-0.463 (inactive),-1.4e-05 (inactive),0.00607 (inactive),7.34% (inactive),31.5% (inactive)
CCOc1ccc2[nH]c(O)c(NC(C)=O)c2c1,645,-20.5% (inactive),5.7% (inactive),104,43.8% (inactive),101,-0.361 (inactive),-5.8e-05 (inactive),0.00431 (inactive),10.2% (inactive),16.9% (inactive)
